# Compound activity deposited in PubChem by National Center for Advancing Translational Sciences (NCATS).
# Only some compounds are listed: those with a hit (about 4.3% of all), similar ones and a draw of the others.
# SW480 rerep: inducers of DNA re-replication in SW480 colon cancer cells | SW480 DNA re-replication, Hoechst DNA content imaging, 48 h | Potency, µM (top dose mostly 46.1 µM), for inactives: top-dose re-replication activation, hits mostly activators | 340,000 tested, 1.8% active | AID 624297; further: potency means the concentration at half of the fitted maximal effect; % of control where 0% means no effect; nearly all actives have a fitted effect of over 55% in size
#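 Image-based DNA-content assay: after two days of treatment, nuclei were labelled with the DNA dye Hoechst and imaged, and hits were compounds raising the count of nuclei showing high fluorescence intensity.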
# MCF10A rereplic: inducers of DNA re-replication in MCF 10A breast cells; MCF 10A DNA re-replication, Hoechst nuclear intensity, 48 h; Potency, µM (highest dose often 46.1 µM), for the others: at the top dose activity, positive = re-replication, most hits filed as activators; 350,000 tested, 2.9% active; AID 624296; further: potency means the concentration at half of the fitted maximal effect; % of control where 0% means no effect; nearly all actives have a fitted effect of over 50% in size
# Giardia killer: Giardia lamblia killing; Giardia lamblia trophozoite viability; activity change, % at 7.66 µM, hits read low; 340,000 tested, 0.15% active; AID 540267; in the data active means activity change below about -80%; inconclusive means between about -30% and that limit;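 further: parasites exposed to compound for two days anaerobically before the ATP read; on the % scale 0 is the no-effect control and ±100 the full control effect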
#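 Compounds were tested on trophozoites seeded at 100 cells/well and held 48 hrs at 37 deg C anaerobically. An ATP-based luminescent kit measured the remaining live cells.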
# uPA surface inh: cell surface uPA generation inhibition; 330,000 tested, 0.31% active; AID 540303; cell surface uPA generation assay, qHTS; Potency, µM (titrated, usually from 38.3 µM), without a hit: at the highest dose activity change, negative = inhibition, most hits filed as inhibitors; active means well fitted inhibition curve with a large enough effect; inconclusive means small, poorly fitted or top-dose-only effect; inactive means no such curve, though single readings can be large or run the other way; tested in mouse RAW 264.7 cells; further: potency means the concentration at half of the fitted maximal effect; on the % scale 0 is the no-effect control and ±100 the full control effect; nearly all actives have a fitted effect of over 55% in size
# * = called active by the depositor; ? = inconclusive; / = no result given; [ ] = another dose, or the depositor's remark. Unless noted, the call rests on the fitted dose curve; in most records, active means well fitted activation curve with a large enough effect; inconclusive means small, poorly fitted or top-dose-only effect; inactive means no such curve, though single readings can be large or run the other way.
SMILES,SW480 rerep,MCF10A rereplic,Giardia killer,uPA surface inh
O=C(NN=C1C2CC3CC(C2)CC1C3)c1ccccc1O,21µM*,18%,20,5%
CCOc1cc(/C=C/c2nc3cc(C)c(C)cc3s2)ccc1OCC(=O)N1CCOCC1,?,13µM*,-20,2%
COc1cccc(OC)c1OCc1cc(C2C3CCCC=C3C(C#N)=C(N)C2(C#N)C#N)c(C)cc1C (centres undefined),18µM*,13µM*,-9,6%
CCOC(=O)c1c(NC(=O)/C=C/C(=O)O)sc(C)c1-c1ccc(C(C)(C)C)cc1,18µM*,?,-8,-14%
CCOc1ncccc1C(=O)OCc1ccc(Cl)cc1,-1%,-3%,-5,1%
N#CCCn1cc(C(=O)Nc2cccc(C(=O)O)c2)c(-c2ccc(Cl)cc2)n1,4.1µM*,4%,-6,29%
CCCS(=O)(=O)c1c(S(=O)(=O)CCC)c2c3ccccc3ccn2c1C(=O)OC,-13%,5%,4,4%
CCOC(=O)c1c(CSc2nc(C)cc(C)c2C#N)n(C)c2cc(Br)c(OC(C)=O)cc12,1%,5%,-10,3%
CCOC(=O)c1cccc(Nc2nc(-c3cccnc3)nc3ccccc23)c1,?,23µM*,-12,-10%
Cc1occc1C(=O)N/N=C/C1=C(N2CCOCC2)C(=C\c2ccc(Cl)cc2)/CC1,?,18µM*,9,-11%
O=C(CCCSc1ccccc1)Nc1ccc(Cl)c(S(=O)(=O)N2CCOCC2)c1,3%,14%,-10,-11%
COc1ccc(CCc2ccc3ccccc3n2)cc1,-2%,18µM*,?,3%
O=S(=O)(O)c1cc(O)c2c(N=Nc3ccc(Nc4ccccc4)c4c(S(=O)(=O)O)cccc34)cc(S(=O)(=O)O)cc2c1,-1%,-12%,/,/
O=C(CSc1nc2ccc(Nc3nc(N4CCOCC4)nc(N4CCOCC4)n3)cc2s1)Nc1ccccc1Cl,?,18µM*,3,13%
CC(NC(=O)NC1CCCCC1)C(c1cccs1)N1CCN(Cc2ccccc2)CC1 (centres undefined),-1%,2%,3,1%
Cc1ccc(C)c(S(=O)(=O)N2CCCCC2CCNC(=O)C(=O)NCc2ccncc2)c1 (centres undefined),-2%,9%,9,-6%
Cc1cccn2c(=O)c3cc(C(=O)NCc4ccc(F)cc4)c(=N)n(CCCN4CCOCC4)c3nc12,8.2µM*,?,-13,-8%
CC(=O)Nc1ccc(NC(=O)COC(=O)c2ccc([N+](=O)[O-])o2)cc1,9%,-2%,-3,0%
COCCN1C(=O)N(c2ccc(OC)cc2)C(=O)C1CC(=O)Nc1cccc(F)c1 (centres undefined),-13%,0.92µM*,6,?
COc1ccc(C2C(C#N)=C(N)N(Nc3ccccc3)C3=C2C(=O)CC(C)(C)C3)cc1C (centres undefined),?,?,-2,0%
O=C1c2ccccc2NC(c2cccc(F)c2)N1Cc1ccco1 (centres undefined),-2%,?,-20,-28%
O=C(CCl)N1c2ccccc2Sc2c1ccc1ccccc21,?,18µM*,2,-10%
CC(C)(C)OC(=O)N1C=CCC1CN1C(=O)COCC1=O (centres undefined),/,/,5,/
CCCNS(=O)(=O)c1ccc(CCC(=O)Nc2cc(Cl)ccc2Oc2ccccc2)cc1,5%,8.2µM*,10,-18%
COc1coc(/C=C/C(=O)O)cc1=O,1.5µM*,-1%,-1,-4%
SMILES,SW480 rerep,MCF10A rereplic,Giardia killer,uPA surface inh
COC(=O)c1ccccc1N/C=C1\CCc2c(c(C)nn2-c2ccccn2)C1=O,1%,8.2µM*,4,13%
CCOc1ccc(OCC)c(NC(=O)CN2CCN(c3cccc(C)c3)C(C)C2)c1 (centres undefined),?,15µM*,-2,1%
Cc1ccc(NC(=O)c2sc3nc4c(c(-c5ccco5)c3c2N)CCC4)cc1,13%,1.8µM*,-1,5%
COc1ccc(C2=Nn3c([n+](C)c4ccccc43)SC2)cc1,6%,?,4,3.5µM*
Cc1ccccc1C(=O)N1CCC(C(=O)Nc2nc3ccc(F)cc3s2)CC1,-4%,12%,6,1%
O=C(Nc1ccccc1)Nc1ccc(F)c([N+](=O)[O-])c1,3%,15µM*,-18,-10%
C=CCc1cccc(/C=N/NC(=O)c2ccc3nc[nH]c3c2)c1O,?,21µM*,5,?
COc1ccc(OC)c(NC(=O)CCNS(=O)(=O)c2cc(Br)cnc2N)c1,24%,1%,-6,5%
O=C(Nc1nc(-c2ccccn2)cs1)c1ccc(-c2ccccc2F)o1,?,21µM*,0,-28%
COc1ccc(/C=C/C(=O)N2CCNC(=O)C2)c(OC)c1,8%,1µM*,0,1%
O=C(NCCc1ccc(F)cc1)c1cc([N+](=O)[O-])ccc1N1CCOCC1,-9%,-4%,-2,11%
Cc1ccc(-c2csc(NC(=S)NC(=O)/C=C/c3ccco3)n2)cc1,29%,1.6µM*,-26,/
Cc1c(Cc2ccccc2)c(=O)[nH]c(=O)n1C,-3%,-3%,2,-9%
S=C(NNc1ccc2ccccc2c1)NC1CCCCC1,?,4.6µM*,3,-4%
COc1cc(NC(=O)CCC(=O)OCCCC(F)(F)C(F)(F)F)nc(OC)n1,1%,?,-6,1%
CCCn1c(=N)c(C(=O)NC2CCCC2)cc2c(=O)n3cccc(C)c3nc21,6.5µM*,2.9µM*,49,-7%
CC(C)=O,3%,2%,/,/
CNc1oc(-c2ccc(C)cc2)nc1P(=O)(c1ccccc1)c1ccccc1,6%,18µM*,-12,-4%
COc1cc(-c2ccc3oc(-c4ccsc4)c(C#CC4(O)CCCCC4)c3c2)cc(OC)c1OC,?,18µM*,4,-4%
Cc1ccccc1NC(=O)c1cccc(NC(=O)c2ccco2)c1,-12%,-2%,16,-3%
CN1CCN(CCOC2Cc3ccccc3Sc3ccc(Cl)cc32)CC1 (centres undefined),-7%,23µM*,-5,4%
Cc1ccc(-n2cnc3c(=O)[nH]cnc32)cc1,-1%,-26%,?,-3%
C[C@]12c3[nH]c4ccccc4c3CCN1C(=O)C(CC(=O)NCc1ccco1)C[C@@H]2C(=O)N1CCCCC1 (some centres undefined),?,-5%,4,6.3µM*
Cc1cc(=O)n2[nH]c(C)c(-c3ccccc3)c2n1,-4%,-6%,3,3%
Cc1ccc(S(=O)(=O)N2CCOCC2)cc1C(=O)c1nccn1C,-2%,1%,-2,-2%
CCOC(=O)c1sc(NC(=O)CSc2nc3c(cc2C#N)CCCCCC3)c(C#N)c1C,2%,?,-2,/
CCOc1ccc2nc3cc(NCc4ccc(OC)cc4)ccc3c(N)c2c1,?,15µM*,10,-17%
C#CC[N+](C)(C)CCCCCCCCC,?,9.2µM*,22,-10%
